In PubChem BioAssay (EPA / NIEHS):
Records with an inconclusive call do not appear. Calls of active or inactive are those of the source. How the source made its calls, unless noted: active means hit-call score of the fitted dose curve at least 0.9, where 1 is the maximum; inactive means score below 0.9.

Legend:
[1] = CCTE_Simmons_MITO_viability: CellTiter-Glo Viability Assessment for CCTE's HepG2 Seahorse XF Respirometric Screening Assay [post-hoc], Simmons Lab (AID 2284007; active means hit-call score of the fitted dose curve at least 0.9, where 1 is the maximum;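 on AC50: cells exposed to chemical for 90 min before the ATP read; actives lower ATP signal relative to DMSO baseline meaning reduced viability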)
Summary of the method: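 After the Seahorse oxygen-consumption sequence (basal, FCCP, rotenone/antimycin A; 72 min total), HepG2 viability was scored as ATP content by bioluminescence. Chemicals ran at seven concentrations up to 100 uM final for 90 min.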

[2] = CCTE_Shafer_MEA_acute_spike_number: CCTE's Neural Acute Assay for Total Number of Spikes, Shafer Lab (AID 2284008);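 on AC50: curve fitted for decrease in spike count so AC50 reflects inhibitors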
Summary of the method: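 Rat cortical cultures, DIV 13/15, 37 C. 40 min baseline rec, cpd 0.03-40 uM, 40 min post-dose rec. Band-pass 300-5000 Hz, spike threshold 8x rms; % change in spike count per well, DMSO neg ctrl, loss-of-signal fit.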

[3] = CCTE_Shafer_MEA_acute_firing_rate_mean: CCTE's Neural Acute Assay for Mean Firing Rate, Shafer Lab (AID 2284009);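 further: analyzed for loss of signal so actives lower firing rate relative to DMSO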
Summary of the method: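 Percent change in well-mean firing rate was derived from extracellular spikes detected at 8x rms noise (300-5000 Hz band-pass) before and after a 40-min compound exposure. Cultures were primary rat cortical neurons, tested at 0.03-40 uM.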

[4] = CCTE_Harrill_HTTr_Viability_MCF7: CCTE's 6-hour Cell Viability Assessment for the High-Throughput Transcriptomics (HTTr) Platform, in MCF-7 cells cultured in DMEM + 10% fetal bovine serum, Harrill Lab (AID 2284010)
Summary of the method: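 Cells were dosed with chemicals in an eight-point dilution series, imaged 6 hours later for propidium iodide uptake, and the endpoint was analyzed by bidirectional fitting against DMSO as negative control.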

[5] = CCTE_Harrill_HTTr_Apoptosis_MCF7: CCTE's 6-hour Apoptosis Assessment for the High-Throughput Transcriptomics (HTTr) Platform, in MCF-7 cells cultured in DMEM + 10% fetal bovine serum, Harrill Lab (AID 2284011)
Summary of the method: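 Read-out: CellEvent Caspase 3/7 Green signal by high content imaging, gain-of-signal indicating apoptosis. MCF-7 cells, DMEM + 10% FBS, eight-point dilution series, 6 h exposure. Curves fitted bidirectionally relative to DMSO negative control.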

[6] = CCTE_Shafer_MEA_acute_burst_duration_mean: CCTE's Neural Acute Assay for Mean Burst Duration, Shafer Lab (AID 2284014);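 further: hits are decreases in mean burst duration relative to DMSO controls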
Summary of the method: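 Read-out is the per-well percent change in mean burst duration (first to last spike within a single-electrode burst) between 40-min recordings before and after compound. Cultures were primary rat cortical neurons on MEAs, dosed at 0.03-40 uM on DIV 13 or 15.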

[7] = CCTE_Shafer_MEA_acute_per_burst_spike_number_mean: CCTE's Neural Acute Assay for Average Number of Spikes Per Burst, Shafer Lab (AID 2284015);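 further: hits are decreases in mean spikes per burst versus baseline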
Summary of the method: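 Read-out: percent change in mean spikes per burst, each well's post-exposure 40-min recording versus its own 40-min baseline. Rat cortical cultures, DIV 13 or 15, compounds 0.03-40 uM; DMSO is negative control, loss-of-signal fitting.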

[8] = CCTE_Shafer_MEA_acute_interburst_interval_mean: CCTE's Neural Acute Assay for Mean Interburst Interval, Shafer Lab (AID 2284016);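 further: percent change of mean interburst interval versus each well's own pre-dose baseline; curves fitted for decrease in interburst interval relative to DMSO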
Summary of the method: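 Rat cortical cultures, DIV 13/15; 20 min equilibration, 40 min baseline, compound 0.03-40 uM, 40 min re-recording, 37 C. Spikes detected at 8x rms noise (300-5000 Hz band-pass). Endpoint: % change in interburst interval, fitted in loss direction vs DMSO.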

[9] = CCTE_Shafer_MEA_acute_burst_percentage_mean: CCTE's Neural Acute Assay for Percentage of Spikes in a Burst, Shafer Lab (AID 2284017);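 on AC50: curve fitted for loss of signal so potency reflects decreased burst percentage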
Summary of the method: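 Rat cortical cultures, DIV 13/15, 37 C. Spikes detected at 8x rms noise (300-5000 Hz band-pass). Burst spikes/total spikes averaged across electrodes per well; % change post- vs pre-treatment (40 min each), loss-of-signal fit vs DMSO.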

[10] = CCTE_Shafer_MEA_acute_burst_percentage_std: CCTE's Neural Acute Assay for Standard Deviation of Burst Percentage, Shafer Lab (AID 2284018);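 further: fitted in the negative direction so actives lower burst percentage SD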
Summary of the method: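 Value is percent change from baseline in the across-electrode SD of spikes-in-bursts percentage, wells with >/= 10 active electrodes. Acute 40-min exposure to 0.03-40 uM on DIV 13 or 15 rat cortical cultures, recorded at 37 C after 40-min baseline.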

[11] = CCTE_Shafer_MEA_acute_per_network_burst_spike_number_mean: CCTE's Neural Acute Assay for Average Number of Spikes in a Network Burst, Shafer Lab (AID 2284019)
Summary of the method: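 Read-out is mean spike count per network burst, taken as percent change between a 40-min pre-exposure and a 40-min post-exposure recording per well. Rat primary cortical neurons on MEAs at 37 C, DIV 13 or 15; compounds at 0.03-40 uM.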

[12] = CCTE_Shafer_MEA_acute_per_network_burst_spike_number_std: CCTE's Neural Acute Assay for Standard Deviation of Number of Spikes in a Network Burst, Shafer Lab (AID 2284020);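 further: fitted for decrease in spike-number SD versus DMSO so actives lower it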
Summary of the method: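 Spontaneous network activity of primary rat cortical neurons is recorded extracellularly before and after a 40-min compound exposure (0.03-40 uM) at 37 C. The endpoint is the well's percent change in burst spike-number SD.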

[13] = CCTE_Shafer_MEA_acute_per_network_burst_electrodes_number_mean: CCTE's Neural Acute Assay for Mean Number of Electrodes in a Network Burst, Shafer Lab (AID 2284021);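 further: curves fitted for decreases only so hits reduce electrodes per burst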
Summary of the method: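 Readout: % change in mean electrodes active per network burst, post- vs pre-treatment, each well. Spikes detected at 8x rms noise after 300-5000 Hz band-pass; rat cortical cultures, DIV 13/15, compounds 0.03-40 uM, DMSO baseline.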

[14] = CCTE_Shafer_MEA_acute_network_burst_percentage: CCTE's Neural Acute Assay for Percentage of Network Bursts, Shafer Lab (AID 2284022);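 further: curves fitted for loss so actives lower network burst percentage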
Summary of the method: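 Rat cortical cultures, DIV 13/15; 20 min equilibration, 40 min baseline, compound 0.03-40 uM, 40 min recording, 37 C. Spikes: 300-5000 Hz band-pass, threshold 8x rms noise. Readout: % change in network-burst spike fraction; loss direction vs DMSO.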

[15] = CCTE_Shafer_MEA_acute_synchrony_index: CCTE's Neural Acute Assay for Synchrony, Shafer Lab (AID 2284027);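 further: fitted for loss of signal so actives lower synchrony relative to DMSO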
Summary of the method: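 Readout is percent change in the unitless network synchrony index (0 low, 1 high) between a 40-min baseline and a 40-min recording in compound. Cultures were primary rat cortical neurons on MEAs, treated at 0.03-40 uM on DIV 13 or 15.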

[16] = CCTE_Harrill_HTTr_CellCount_MCF7: CCTE's Cell Proliferation Assessment for the High-Throughput Transcriptomics (HTTr) Platform, Harrill Lab (AID 2284012; active means hit-call score of the fitted dose curve at least 0.9, where 1 is the maximum;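 further: count of Hoechst-stained nuclei per well by high-content imaging in MCF-7 cells; cells exposed to compound for six hours; intended direction is loss of nuclei count meaning fewer cells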)
Summary of the method: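 Chemicals in eight-point dilution series are added to MCF-7 cells for six hours, nuclei are stained with Hoechst and imaged, and per-well nuclei counts are fitted in both directions relative to DMSO controls.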

Measured: AC50

C[C@]12CCC(=O)C[C@@H]1CC[C@@H]1[C@@H]2CC[C@]2(C)[C@@H](O)CC[C@@H]12
inactive: [1] | [4] | [5] | [6] | [7] | [8] | [11] | [12] | [13] | [14]
active: [2] 20 µM | [3] 20 µM | [9] 30.5 µM | [10] 31.1 µM | [15] 30.7 µM

C=C(C)C(=O)[O][Sn]([CH2]CCC)([CH2]CCC)[CH2]CCC
inactive: [7] | [8] | [11]
active: [1] 10.9 µM | [2] 0.0312 µM | [3] 0.0311 µM | [4] 22.3 µM | [5] 11 µM | [16] 11 µM | [6] 3.11 µM | [9] 0.0833 µM | [10] 20 µM | [12] 0.0933 µM | [13] 2.81 µM | [14] 0.205 µM | [15] 0.116 µM

CC(=O)c1cc(C(C)(C)C)cc2c1CCC2(C)C
inactive: [4] | [5]

O=C(O)C(F)(F)C(F)(F)C(F)(F)C(F)(F)C(F)(F)C(F)(F)C(F)(F)C(F)(F)C(F)(F)C(F)(F)F
inactive: [2] | [3] | [4] | [5] | [16] | [8] | [9] | [10] | [11] | [12] | [13] | [14] | [15]
active: [6] 20 µM | [7] 5.97 µM

CCOP(=S)(OCC)Oc1nc(Cl)c(Cl)cc1Cl
active: [1] 23.4 µM
inactive: [4] | [5] | [16]

CC(C)(c1ccc(OCC2CO2)cc1)c1ccc(OCC2CO2)cc1 (stereo not drawn)
inactive: [4] | [5]

CN(CCCC(=O)c1cccnc1)N=O
inactive: [4] | [5]

O=C(Nc1ccc2[nH]ccc2c1)c1cc2cc(F)ccc2n1Cc1cccc(F)c1
inactive: [4] | [5] | [6] | [7] | [9] | [10] | [11] | [12] | [13] | [14] | [15]
active: [2] 1.43 µM | [3] 1.43 µM | [8] 4.2 µM

CC(C)(C)CC(C)(C)c1ccc(O)cc1
inactive: [1] | [4] | [5] | [16] | [6] | [7] | [9] | [10] | [11] | [12] | [13] | [14] | [15]
active: [2] 6.06 µM | [3] 6.07 µM | [8] 5 µM

CCSC(C)CC1CC(=O)C(C(CC)=NOC/C=C/Cl)=C(O)C1 (stereo not drawn)
inactive: [4] | [5]
